Test results from PubChem BioAssay.
Unmarked numbers belong to inactive results. Active and inactive are the calls of the source. Rule as the data show it, unless noted: active = inhibition above about 25%; inactive = the rest.

Key:
[1] = biological target: Nuclear receptor coactivator 1 (Homo sapiens) (UniProt Q15788); assay: NCOA1 GAL4-fusion reporter inhibition – cell-based, luminescence, quadruplicate, confirmation (AID 588820;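 active = mean inhibition above 46.68%, the untreated control wells mean plus 3 SD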;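 also: 0% = DMSO wells and 100% = gossypol 36 µM treated wells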); details: HEK293 GAL4-SRC1 luciferase reporter, at 3.6 µM, stronger effect = higher value
Sequence of Nuclear receptor coactivator 1 (Homo sapiens) (Q15788 whole entry, looked up, the tested form may be a part): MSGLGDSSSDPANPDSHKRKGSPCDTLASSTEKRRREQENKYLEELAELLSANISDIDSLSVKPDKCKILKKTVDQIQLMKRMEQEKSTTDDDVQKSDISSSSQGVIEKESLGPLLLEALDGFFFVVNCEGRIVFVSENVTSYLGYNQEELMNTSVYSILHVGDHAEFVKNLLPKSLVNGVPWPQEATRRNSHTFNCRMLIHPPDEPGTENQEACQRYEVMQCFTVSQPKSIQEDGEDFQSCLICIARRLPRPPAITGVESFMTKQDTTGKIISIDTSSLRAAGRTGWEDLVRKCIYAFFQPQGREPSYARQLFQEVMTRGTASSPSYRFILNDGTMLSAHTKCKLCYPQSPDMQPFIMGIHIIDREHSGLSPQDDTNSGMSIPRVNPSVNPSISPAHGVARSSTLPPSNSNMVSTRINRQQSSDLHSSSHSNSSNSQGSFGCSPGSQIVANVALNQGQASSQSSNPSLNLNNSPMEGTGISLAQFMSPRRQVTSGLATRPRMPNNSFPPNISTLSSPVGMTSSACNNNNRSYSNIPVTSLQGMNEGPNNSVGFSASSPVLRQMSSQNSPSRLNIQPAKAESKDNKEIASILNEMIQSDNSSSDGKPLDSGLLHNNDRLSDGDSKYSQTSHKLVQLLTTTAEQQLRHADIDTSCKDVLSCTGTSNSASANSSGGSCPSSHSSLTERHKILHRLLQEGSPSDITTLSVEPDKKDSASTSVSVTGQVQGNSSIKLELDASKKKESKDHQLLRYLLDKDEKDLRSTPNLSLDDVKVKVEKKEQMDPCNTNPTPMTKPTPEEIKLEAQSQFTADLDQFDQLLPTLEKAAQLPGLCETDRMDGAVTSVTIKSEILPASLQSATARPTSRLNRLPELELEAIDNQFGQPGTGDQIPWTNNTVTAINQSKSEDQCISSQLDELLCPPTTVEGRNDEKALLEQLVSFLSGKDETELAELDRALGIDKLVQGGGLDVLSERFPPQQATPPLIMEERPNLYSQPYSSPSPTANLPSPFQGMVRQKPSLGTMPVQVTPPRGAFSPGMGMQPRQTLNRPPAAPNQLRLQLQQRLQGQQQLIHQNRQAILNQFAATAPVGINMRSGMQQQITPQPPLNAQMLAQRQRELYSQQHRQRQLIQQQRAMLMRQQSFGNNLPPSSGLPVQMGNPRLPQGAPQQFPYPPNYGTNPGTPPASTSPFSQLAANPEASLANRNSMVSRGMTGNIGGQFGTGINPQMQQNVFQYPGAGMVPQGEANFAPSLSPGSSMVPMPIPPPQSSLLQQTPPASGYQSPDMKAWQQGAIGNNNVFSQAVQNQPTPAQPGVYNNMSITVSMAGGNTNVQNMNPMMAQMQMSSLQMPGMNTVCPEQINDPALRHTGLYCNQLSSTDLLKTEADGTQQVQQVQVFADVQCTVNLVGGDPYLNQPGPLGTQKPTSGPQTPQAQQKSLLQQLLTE

[2] = repression of VP16-driven luciferase reporter – cell-based, luminescence, high throughput, counter-screen for SRC1 inhibitor project (AID 588824); details: cell-based VP16 transactivation luciferase luminescence; at 3.6 µM; stronger effect = higher value

Row | Compound | inhibition [1] [%] | inhibition [2]
1 | COc1ccc(Cc2nnc(SCC(=O)Nc3ccc(C)c(Cl)c3)[nH]c2=O)cc1 | 6.82 | 7.22%
2 | CCOC(=O)C1=C[C@@H](CC)N(S(=O)(=O)c2ccc([N+](=O)[O-])cc2)[C@H]1c1ccccc1 | -2.32 | -3.27%
3 | CC(=O)Nc1cccc(C(=O)Nc2ccc(S(=O)(=O)NC3=NCCCCC3)cc2)c1 | -23 | -8.18%
4 | Cc1cc(C)c(S(=O)(=O)N2CCCC2=O)c(C)c1N(C)S(C)(=O)=O | 0.14 | -4.1%
5 | CSc1nc2[nH]ncc2c(=O)[nH]1 | -1.61 | 1.46%
6 | Cc1cc(C)nc(-n2ncc(C#N)c2N)n1 | -18.5 | 5.06%
7 | CCCCCCN1C2=NCCCN2c2ccccc21 | 1.1 | 10.4%
8 | O=C(NC1CCCCC1)C(c1ccc(F)cc1)N(Cc1ccco1)C(=O)c1csnn1 (centres undefined) | -14.3 | -0.45%
9 | O=C1NC2(CCN(Cc3ccccc3)CC2)Oc2ccccc21 | -21.7 | -3.3%
10 | CC(C)OCCCn1c(=O)c2ccccc2n2c(CCC(=O)N3CCN(c4ccccn4)CC3)nnc12 | -22.8 | -9.58%
11 | CC(C)c1ccc2c(c1)C(N1CCN(C)CC1)Cc1cccnc1S2 (centres undefined) | 6.3 | -5.2%
12 | CC(=O)c1sc2nc(C)c3c(c2c1N)CCCC3 | 13.4 | 3.88%
13 | Cc1cccc(-n2ncc3c2CCCC3NC(=O)CCN2CCCCO2)c1C (centres undefined) | -0.83 | -2.39%
14 | O=C(Nc1cccc(Br)c1)c1cc(S(=O)(=O)N2CCOCC2)cs1 | -2.57 | -2.73%
15 | CCOC(=O)C1(Cc2cccc(Cl)c2)CCCN(C(=O)c2ccoc2C)C1 (centres undefined) | -4.52 | -3.85%
16 | Cc1sc2ncnc(N3CCC(C(=O)Nc4cc(S(C)(=O)=O)ccc4Cl)CC3)c2c1C | 14.9 | 9.27%
17 | Cc1ccc(C(C(=O)NCc2ccccc2)N(Cc2cccs2)C(=O)c2ccc3c(c2)OCCO3)cc1 (centres undefined) | -21.8 | -1.97%
18 | COc1cc(C)c(/C=C(\C#N)C(=O)Nc2ccc(C)cc2)cc1C(C)C | -24 | 0.73%
19 | CCOc1ccc(CCNC(=O)CSCc2ccc(C)cc2)cc1OCC | -18.5 | -1.5%
20 | Cc1cc(NCc2cccnc2)no1 | -7.64 | 9.01%
21 | COc1ccc(CCC(C)NCc2cc(OC)cc(OC)c2)cc1 (centres undefined) | -28.3 | -6.4%
22 | O=C(Nc1sc2c(c1C(=O)NCCCO)CCCC2)c1ccccc1 | -30.3 | -14.6%
23 | COc1ccc(-c2n[nH]c(=S)n2-c2ccc(C)cc2)cc1 | -68.5 | -40%
24 | Cc1cccc(NC(=O)CSCC(=O)N2CCN(Cc3ccc4c(c3)OCO4)CC2)c1 | 2.48 | 1.12%

Row | Compound | inhibition [1] [%] | inhibition [2]
25 | O=c1[nH]cnc2sc3c(c12)CCCCC3 | -0.67 | -2.41%
26 | O=C1C2C3C=CC(C3)C2C(=O)N1CN(Cc1ccccc1)CN1C(=O)C2C3C=CC(C3)C2C1=O (centres undefined) | -20.9 | -14.3%
27 | COc1ccc(C(C(=O)NCC2CCCO2)N(Cc2cccs2)C(=O)c2snc(C(N)=O)c2N)cc1 (centres undefined) | -52.6 | -8.57%
28 | CC(OC(=O)CSCC(=O)Nc1ccc(Cl)cc1)C(=O)N(C)Cc1ccccc1 (centres undefined) | -7.38 | 1.96%
29 | O=C(CSc1nc(C2CC2)nc2ccccc12)Nc1cccc(O)c1 | -0.77 | 1.43%
30 | COc1ccc(OC)c(C2=NS(=O)(=O)N(C)C(C(=O)Nc3ccc(F)cc3F)=C2)c1 | -0.3 | 4.07%
31 | Cc1cccc(NC(=O)c2cc(S(=O)(=O)N(C)c3ccc(F)cc3)ccc2Cl)n1 | -17.6 | -4.3%
32 | N#Cc1ccc(Oc2ccc(C(F)(F)F)cc2NC(=O)c2ccc(F)cc2)cc1 | 6.71 | 1.11%
33 | Cn1c(=O)c2[nH]c(Nc3ccccc3)nc2n(C)c1=O | -22.1 | 0.08%
34 | CCCn1c(=O)c(C(=O)NC(C)c2ccccc2)c(O)c2ccccc21 (centres undefined) | -10.4 | -9.6%
35 | COc1ccc(CN(CC(=O)NCc2ccccc2)C(=O)CCC(=O)Nc2cc(C)ccn2)cc1 | -7.07 | 0.36%
36 | COc1ccc(-c2[nH]ncc2CN(C)Cc2nonc2C)c(OC)c1 | -25 | -13.1%
37 | CN(C)/C=C/C(=O)c1ccn(S(=O)(=O)c2ccccc2)c1 | -2.09 | -2.37%
38 | O=c1cc(N2CCN(c3ccccc3Cl)CC2)[nH]c(=O)n1Cc1ccc(F)cc1 | -4.06 | 16.8%
39 | c1ccc(-n2cnc3cc(NCc4cccs4)ccc32)cc1 | -69.4 | -44.1%
40 | CCc1nnc(NC(=O)CCC(=O)NCc2ccccc2Cl)s1 | 10.2 | 6.37%
41 | CC1(c2ccccc2)NC(=O)N(CC(=O)Nc2cc3c(cc2Br)OCCO3)C1=O (centres undefined) | -11.8 | -6.44%
42 | CC(C)N1C(=O)/C(=C\c2nc3ccccc3c(=O)n2-c2ccccc2)c2ccccc21 | 7.4 | 24.2%
43 | COc1ccc(Nc2cc(C)nc(NCc3ccccc3)n2)cc1 | 12.3 | 23.2%
44 | CCCCCCCC[n+]1c(C)n(-c2ccccc2)c2ccc(NC(C)=O)cc21 | 15.6 | 19.2%
45 | c1ccc(CC2CCN(c3ncnc4sccc34)CC2)cc1 | -13.8 | 29.4% (active)
46 | CC(=O)c1cc2c(C)cc(=O)oc2cc1O | 19.4 | 6.17%
47 | COc1cc2cc[n+](Cc3ccc([N+](=O)[O-])cc3)cc2cc1OC | -2.4 | -3.17%
48 | COc1cccc(NC(=O)CN(C)CC(=O)Nc2ccc(C)c([N+](=O)[O-])c2)c1 | 28 | 27.2% (active)

Row | Compound | inhibition [1] [%] | inhibition [2]
49 | Cc1cc(C)c2nc(NNC(=O)c3ccc(S(=O)(=O)N4CCc5ccccc5C4)cc3)sc2c1 | 32.2 | 30% (active)
50 | Cc1ccc(OCCN2CCN(C(=O)CCC(=O)Nc3nnc(CC(C)C)s3)CC2)cc1 | 2.56 | 11.8%
51 | Cc1cccc(C(=O)OCC(=O)NNC(=O)c2cccs2)c1O | -18.5 | -2.62%
52 | CCc1c(C)nc2c(C)cccc2c1SCCC#N | 24.9 | 8.27%
53 | Cn1cc(S(=O)(=O)Nc2ccc(OC(F)(F)F)cc2)c(=O)n(C)c1=O | 6.39 | -5.51%
54 | Cc1cccc(NC(=O)C2CCN(S(=O)(=O)c3ccc4c(c3)OCCCO4)CC2)n1 | -23.6 | 17.2%
55 | COc1ccc(C(=O)n2cc(C(=O)c3cc(C)ccc3O)cn2)cc1OC | -3.44 | -0.92%
56 | Cc1sc2ncnc(N3CCC(C(=O)N(C)CC(=O)Nc4ccccc4Br)CC3)c2c1C | 5.26 | 13.3%
57 | CCc1ccc(NC(=O)c2ccc(F)c(S(=O)(=O)N(CC)c3ccccc3)c2)cc1 | 3.58 | 13.5%
58 | Cc1ccccc1C(=O)Nc1cc(NC(=O)c2ccccc2C)cc(C(=O)O)c1 | -14.1 | -11.4%
59 | NC(CO)C(=O)NNCc1ccc(O)c(O)c1O (centres undefined) | -18.8 | -2.94%
60 | COc1ccc(-c2csc3ncnc(N4CCN(CCO)CC4)c23)cc1 | 0.84 | 9.88%
61 | CCN(CC(=O)Nc1c(F)cccc1F)C(=O)Cc1csc(-c2ccccc2)n1 | -10.5 | -7.28%
62 | O=C(NCc1ccccc1)C(c1ccccc1)N(Cc1cccs1)C(=O)c1cnccn1 (centres undefined) | -71.6 | -20.6%
63 | Cc1ccc(S(=O)(=O)CC(CN2CCCCC2)N2CCCCC2)cc1 (centres undefined) | 4.8 | -1.35%
64 | CSc1nc(N)nc2c1ncn2CC(=O)N1CCN(Cc2c(C)cc(C)cc2C)CC1 | -3.22 | 34.5% (active)
65 | Cn1ncc(Cl)c1C(=O)NCc1cc(C(C)(C)C)n[nH]1 | -8.52 | -4.25%
66 | C/C(=N\NC(=O)C(C)Oc1ccc([N+](=O)[O-])cc1)c1ccccn1 (centres undefined) | -226 | 45.6% (active)
67 | Cc1ccc(C(=O)NCCn2cc(SCC(=O)Nc3cc(C)on3)c3ccccc32)cc1 | 0.49 | -11.3%
68 | O=C(NCC[C@@H]1C[C@@H]2C=C[C@H]1C2)c1cc(COc2ccc(F)cc2F)on1 | -4.95 | 1.83%
69 | O=c1[nH]c(CSc2nc3ccccc3o2)nc2c1cnn2-c1ccccc1 | -22.6 | 4.42%
70 | C=CCn1c(SCC(=O)Nc2ccccc2F)nc2ccccc2c1=O | 2.78 | -1.24%
71 | O=C(O)CNC(=O)c1cccc(C(F)(F)F)c1 | -9.63 | -6.05%
72 | O=C(OCC(=O)N1CCN(S(=O)(=O)c2ccc(Cl)cc2)CC1)c1cccc(OC(F)F)c1 | -50.5 | -5.85%
